Shown are actives, neighbours in structure and some others; about 2.2% of the full set was active somewhere.
Nrf2 activator: activators of Nrf2 (ARE) signaling; AID 624171; hit rate 0.31% among 410,000; AREc32 ARE-luciferase reporter (MCF7-derived line), luminescence, 24 h; Potency, µM (series often up to 46.1 µM), for the others: at the top dose activation, hits mostly activators; also: % of control where 0% means no effect; nearly all actives have a fitted effect of over 65% in size
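Steps: seed AREc32_Fluc cells (1000/well, 5% FBS OPTI-MEM); incubate overnight at 37 deg C; add 23 nL compound; incubate 24 hr; add Steady-Glo; hold 30 min RT; read luminescence.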
Nrf2 inh: Nrf2 pathway inhibition | hit rate 2.1% among 360,000 | A549 ARE-Fluc reporter, luciferase luminescence, 18-24 h | AID 504444 | Potency, µM (top dose mostly 46 µM), for the others: top-dose activity change, negative = inhibition, actives largely listed as inhibitors; also: % is scaled to controls: 0 for no effect and ±100 for the full control effect; nearly all actives have a fitted effect of over 60% in size
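Cells were seeded and rested 2 h, then exposed to compounds for 18-24 h. CellTiter-Fluor was read first as a viability measure. BugLite was added 15 min before the final luminescent read of ARE-luciferase activity in A549 cells.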
Pin1 inh: inhibitors of human Pin1; Q13526; Pin1 FP peptide displacement, HiFluor488, 10 min; Potency, µM (highest dose often 115 µM), for the others: top-dose activity, negative = inhibition, usual class: inhibitors; hit rate 0.009% among 390,000; AID 504891; active = well fitted inhibition curve with a large enough effect in the polarisation, with a control signal flat, not every such curve was filed as active; inconclusive = small, poorly fitted or top-dose-only effect, or effect the other way, or a change in a side signal; inactive = no such curve, though single readings can be large or run the other way; the % refers to the polarisation; also: % is scaled to controls: 0 for no effect and ±100 for the full control effect
A549 tox-1: counter-screen for Nrf2 inhibitors: cytotoxicity in A549 cells; AID 504648; hit rate 0.16% among 390,000; Potency, µM (doses to about 46 µM), for the others: at the top dose activity change, negative = cytotoxicity, hits mostly inhibitors; A549 ARE-Fluc cells, CellTiter-Fluor viability, 18-24 h; also: % is scaled to controls: 0 for no effect and ±100 for the full control effect
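Cytotoxicity counterscreen: CellTiter-Fluor fluorescence was measured in A549 ARE_Fluc cells after 18-24 h of compound exposure in a concentration series. The subsequent BugLite luminescent read reports ARE-luciferase activity.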
FLuc enzyme inh: counter-screen for Nrf2 inhibitors: firefly luciferase enzyme inhibition; hit rate 4% among 1,400; shares compounds with Nrf2 inh; AID 720522; Potency, µM (series often up to 57.5 µM), inactives show top-dose activity change, negative = inhibition, actives largely listed as inhibitors; purified firefly luciferase, luminescence inhibition; also: % is scaled to controls: 0 for no effect and ±100 for the full control effect; nearly all actives have a fitted effect of over 65% in size
Target sequence (P08659 whole entry, looked up): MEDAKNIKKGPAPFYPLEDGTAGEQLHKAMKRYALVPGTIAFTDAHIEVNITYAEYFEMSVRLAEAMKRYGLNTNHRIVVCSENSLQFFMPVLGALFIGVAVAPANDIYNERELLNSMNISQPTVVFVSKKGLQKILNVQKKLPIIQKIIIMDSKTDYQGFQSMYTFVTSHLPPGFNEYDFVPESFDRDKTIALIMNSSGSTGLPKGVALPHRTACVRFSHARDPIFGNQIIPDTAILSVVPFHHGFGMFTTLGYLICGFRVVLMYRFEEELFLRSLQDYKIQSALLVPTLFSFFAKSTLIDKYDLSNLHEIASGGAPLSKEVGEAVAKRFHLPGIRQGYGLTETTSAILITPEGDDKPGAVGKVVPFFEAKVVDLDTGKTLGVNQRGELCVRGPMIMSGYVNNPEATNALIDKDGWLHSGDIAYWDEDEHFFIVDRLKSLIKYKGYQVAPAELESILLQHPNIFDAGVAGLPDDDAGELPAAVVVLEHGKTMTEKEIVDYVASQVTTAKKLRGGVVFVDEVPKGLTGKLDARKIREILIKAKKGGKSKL
A549 tox-2: toxic to A549 ARE-Fluc cells in Nrf2 counterscreen. A549 ARE-Fluc cells, cytotoxicity counterscreen. Potency, µM (doses to about 46.1 µM), without a hit: top-dose activity change, negative = cytotoxicity, hits mostly inhibitors. AID 720523. shares compounds with Nrf2 inh. hit rate 2% among 1,400;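 also: cells exposed to compounds for 18 to 24 hours; % is scaled to controls: 0 for no effect and ±100 for the full control effect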
ARE-Fluc inh: Nrf2 inhibition confirmed, A549 ARE-luciferase. hit rate 74% among 1,400. shares compounds with Nrf2 inh. Potency, µM (highest dose often 46.1 µM), inactives show at the highest dose activity change, negative = inhibition, most hits filed as inhibitors. A549 ARE-firefly luciferase reporter, luminescence; also: % is scaled to controls: 0 for no effect and ±100 for the full control effect; nearly all actives have a fitted effect of over 65% in size
An asterisk follows results filed as active; u = inconclusive; x = no result given. Unless noted, calls follow the shape of the dose curve; as a rule, active = well fitted curve in the direction sought with a large enough effect; inconclusive = small, poorly fitted or top-dose-only effect, or another doubt; inactive = no such curve, though single readings can be large; an effect the other way counts as inactive or inconclusive. Potency is read from the fitted curve at half-maximal effect.

SMILES	Nrf2 activator	Nrf2 inh	Pin1 inh	A549 tox-1	FLuc enzyme inh	A549 tox-2	ARE-Fluc inh
O=C(NCc1ccccc1)C1(C(F)(F)F)C/C(=C\Cc2ccccc2)CCCO1 (stereo not drawn)	x	6%	-6%	-1%	x	x	x
CCn1c(SCC(=O)Nc2cccc(OC)c2)nc2ccccc2c1=O	6%	8.2µM*	8%	-10%	-4%	0%	38%
O=C1Nc2ccccc2Oc2cc([N+](=O)[O-])cc(Oc3ccccc3)c21	8%	u	u	0%	x	x	x
O=C(Nc1cc(S(=O)(=O)N2CCCCC2)ccc1Cl)c1ccccc1NS(=O)(=O)c1ccc(F)cc1	4%	3.7µM*	u	u	-26%	u	4.6µM*
O=C(NCCc1ccc(F)cc1)c1ccc(Cl)c(S(=O)(=O)N2CCOCC2)c1	0%	8.2µM*	u	-9%	-12%	-8%	u
CC1=C/C(=C\c2ccc(Br)o2)C(=O)O1	0%	10%	u	0%	x	x	x
COc1cccc2c1C(=O)c1c(O)c3c(c(O)c1C2=O)CC(O)(C(C)=O)CC3OC1CC(N(C)C)C(O)C(C)O1 (stereo not drawn)	-1%	2.3µM*	u	u	-25%	u	1µM*
CC(C)(C)c1cc(CCC(=O)NNC(=S)NC(=O)c2ccccc2)cc(C(C)(C)C)c1O	-1%	2.9µM*	9%	u	1%	-9%	15µM*
COc1ccc(C2C3=C(CC(C)(C)CC3=O)Oc3ncn(Cc4ccco4)c(=N)c32)cc1 (stereo not drawn)	9%	9.2µM*	2%	u	3%	-9%	9%
Cc1ccc(NC(=O)C2CCCN(C(=O)c3ccc(Cl)cc3)C2)cc1S(=O)(=O)N1CCOCC1 (stereo not drawn)	3%	7.3µM*	u	u	1%	-23%	13µM*
Oc1ccc(Br)cc1C1C=C(c2ccc3c(c2)OCO3)NC(c2ccc(Br)cc2)N1 (stereo not drawn)	x	6%	2%	0%	x	x	x
O=C(Nc1nc(-c2ccc3ccccc3c2)cs1)C1CCN(S(=O)(=O)c2cccs2)CC1	0%	5.2µM*	17%	-10%	1%	-1%	u
CCc1ccc(-n2c(=O)c3cccnc3n2CC(=O)Nc2cc(OC)ccc2OC)cc1	-1%	10%	-1%	6%	x	x	x
NC(=O)C1CCN(c2nccc(-c3ccc4c(c3)OCCCO4)n2)CC1	x	x	0%	x	x	x	x
CCCOc1cccc(C(=O)N2CCCCC2CCN2CCCCC2)c1 (stereo not drawn)	-1%	4%	-11%	-2%	x	x	x
c1ccc(-c2nnc(-c3ccccn3)nc2NC2CCCCC2)cc1	5%	1.8µM*	-1%	u	-14%	u	4.1µM*
C[C@H]1CCC/C=C/[C@@H]2C[C@H](O)C[C@H]2[C@H](O)[C@H](S(=O)c2ccc(O)cc2)CC(=O)O1 (stereo partly drawn)	0%	0.26µM*	-6%	u	1%	u	0.52µM*
Cc1ccc(CCNS(=O)(=O)c2ccc3c(c2)CCN3C(=O)CCC(=O)O)cc1	-1%	u	-1%	-7%	x	x	x
CC1(c2ccc3ccccc3c2)NC(=O)N(CC(=O)N2CCN(Cc3ccccc3)CC2)C1=O (stereo not drawn)	3%	1.3µM*	1%	u	2%	-5%	4.6µM*
COc1ccc(-c2cn3c(n2)sc2cc(C(=O)NCCC4=CCCCC4)ccc23)cc1	5%	6%	-1%	0%	x	x	x
COC(=O)C1=C(C)NC(=O)/C1=C\c1cc(C)n(-c2ccccc2)c1C	4%	5%	14%	-16%	x	x	x
CC1Cc2ccccc2N1c1ncnc(N)c1[N+](=O)[O-] (stereo not drawn)	-2%	4.6µM*	1%	-14%	2%	-25%	8.2µM*
Cc1ccc2[nH]ccc(=O)c2c1	4%	0%	-4%	-6%	x	x	x
COc1cccc(NC(=O)c2nnn(Cc3cccc(C(F)(F)F)c3)c2N)c1	0%	-2%	-8%	15%	x	x	x

Screening results deposited in PubChem BioAssay by National Center for Advancing Translational Sciences (NCATS).
